Here are results for 40 molecules from PubChem BioAssay (Tox21).

Inconclusive results are not listed. A call without a number means that no potency is given here. Unmarked numbers belong to inactive results. Activity calls are given as the source filed them. Calls follow the shape of the full dose curve.

The test is described as follows: p53 small molecule agonists, cell-based qHTS assay with human liver microsomes (AID 1963577).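 Also: p53 response element beta-lactamase reporter cells with liver microsomes plus NADPH.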 Particulars: HCT-116 p53RE-bla with human liver microsomes, ratio, 16 h; series mostly up to 66 µM. An excerpt: National Center for Advancing Translational Sciences [NCATS]
Division of Preclinical Innovation [DPI]
U.S. Environmental Protection Agency [EPA]
National Institutes of Environmental Health Sciences [NIEHS]
National Toxicology Program [NTP]
U.S. Food and Drug Administration [FDA]
p53, a tumor suppressor protein, is activated following cellular insult, including DNA damage and other cellular stresses. The activation of p53 regulates cell fate by inducing DNA repair, cell cycle arrest, apoptosis, or cellular senescence. The activation of p53, therefore, is a good indicator of DNA damage and other cellular stresses. […] The activation of the reporter gene under culture conditions can be detected by fluorescence intensity.
Tox21 Assay Protocol Summary:
The p53RE-bla cells were dispensed at 4,000cells/3ul/well in 1536-well black-clear bottom plates. After the assay plates were incubated at 37 C, 5% CO2 incubator for 5 hours, 23 nL of compounds dissolved in DMSO, positive controls or DMSO only was transferred to the assay plate. Following compound addition, 3 uL of human liver microsomes (XenoTech, Kansas City, KS) at final concentration of 0.5 mg/mL and 1uL of Beta-Nicotinamide adenine dinucleotide 2-phosphate (NADPH) at final concentration of 0.5 mg/mL were transferred to the assay plate. The plates were incubated at 37 C for 16 hours. 1 uL of LiveBLAzer detection mixture was added to each well and the plates were incubated at room temperature in the dark for 2 h.
In general terms: Quantitative high-throughput screening tests each substance at several concentrations.
For the molecule `CN(C)c1ccc(CCO)cc1`, the Potency result was “inactive”.

With `CCCCCCC(O)CCOC(C)=O` (stereo not given), the Potency entry is “inactive”.

In the case of `O=C(NCCO[N+](=O)[O-])c1cccnc1`, the Potency result was “inactive”.

For the molecule `COc1cc(-c2ccc(N=C=O)c(OC)c2)ccc1N=C=O`, the Potency result was “inactive”.

In the case of `CCCCCCC(CO)CCCC` (stereo not given), the Potency result is “inactive”.

`CC1=C(C(=O)OC(C)C)C(c2cccc([N+](=O)[O-])c2)C(C(=O)OC2CN(C(c3ccccc3)c3ccccc3)C2)=C(N)N1` (stereo not given): the Potency entry was “inactive”.

`CC(C)C1OCCN1CCOC(=O)NCCCCCCNC(=O)OCCN1CCOC1C(C)C` (stereo not given): the Potency result was “inactive”.

For the molecule `CC(C)CCCC(=O)O`, the Potency result is “inactive”.

Turning to `CN1Cc2cc(C(=O)N3CCC(C4CCNCC4)CC3)ccc2N[C@@H](CC(=O)O)C1=O`, the Potency entry was “inactive”.

On to `COC(=O)c1ccccc1Cl`, for which the Potency entry is “inactive”.

For `Nc1nc(-c2ccccc2)c(Br)c(=O)[nH]1`, the Potency result is “inactive”.

As to `CCOC(=O)c1c(N)sc2c1CCN(Cc1ccccc1)C2`, the Potency entry is “inactive”.

For `CN(C)CCc1c[nH]c2ccc(CS(=O)(=O)N3CCCC3)cc12`, the Potency result is “inactive”.

As for `COc1cc2nc(Cl)nc(N)c2cc1OC`, the Potency entry is “inactive”.

Take `CCCCCCCCCCCCCCCCCCOCCO`: the activation is 4.4% [at 13.5 µM].

Take `CC1(C)C(=O)N(CO)C(=O)N1CO`: the Potency entry was “inactive”.

Turning to `CN(C)c1ccc(C(c2ccccc2)c2ccc(N(C)C)cc2)cc1`, the Potency entry is “inactive”.

On to `CC(C)Cc1ccc(C(C)C(=O)OCc2ccccn2)cc1` (stereo not given), for which the Potency result was “inactive”.

Regarding `CC/C=C\CC/C=C/C(OCC)OCC`, the Potency result is “inactive”.

Consider `Cc1cc(S(=O)(=O)O)ccc1N=Nc1c(O)ccc2ccccc12`, for which the Potency entry was “inactive”.

Take `CC(C)OC(=O)C(C)N(C(=O)c1ccccc1)c1ccc(F)c(Cl)c1` (stereo not given): the Potency result is “inactive”.

Regarding `CCCCCCCCCI`, the Potency entry was “inactive”.

In the case of `CN1CCCC(n2nc(Cc3ccc(Cl)cc3)c3ccccc3c2=O)CC1` (stereo not given), the Potency result is “inactive”.

For the molecule `CCC(CO)(CO)COCC(CC)(CO)CO`, the Potency entry was “inactive”.

For the molecule `OCc1ccccn1`, the Potency entry is “inactive”.

As for `CN(C)CCN(Cc1ccc(Cl)cc1)c1ccccn1`, the Potency result was “inactive”.

With `CCOC(=O)CCC(=O)OCC`, the Potency result is “inactive”.

With `Clc1ccc(C(Cn2ccnc2)OCc2c(Cl)cccc2Cl)c(Cl)c1` (stereo not given), the Potency result is “inactive”.

`O=[N+]([O-])c1cc(Cl)c(Cl)c(Cl)c1Cl`: the Potency result was “inactive”.

Consider `ICCc1ccccc1`, for which the Potency entry is “inactive”.

On to `CC(=O)c1ccc(Cl)c(Cl)c1Cl`, for which the Potency entry was “inactive”.

Take `O=C(c1ccc(O)cc1)c1ccc(Cl)cc1`: the Potency result is “inactive”.

With `CCCCNc1ccc(NCCCC)c2c1C(=O)c1ccccc1C2=O`, the activation was 5.72% [at 13.5 µM].

Consider `O=C(O)c1cn(C2CC2)c2cc(Cl)c(F)cc2c1=O`, for which the Potency result was “inactive”.

For the molecule `N#CCc1ccc(Cl)cc1Cl`, the Potency result was “inactive”.

As to `OC[C@H](Cc1cccc(O)c1)[C@H](CO)Cc1cccc(O)c1`, the Potency result was “inactive”.

On to `C1OCOCO1`, for which the Potency entry was “inactive”.

For `CCOc1ccccc1N`, the Potency result is “inactive”.

For the molecule `Oc1cn2c(n1)Nc1ccc(Cl)c(Cl)c1C2`, the activation was -4.43% [at 13.5 µM].

In the case of `CCC(=O)c1cccc(Cl)c1`, the Potency result is “inactive”.
